High-throughput results deposited in PubChem BioAssay by several laboratories.
The list is not random: actives were taken first. Their share in the collection is about 3.5%.
GDH-TPI counter-1 = GDH-TPI coupled enzyme inhibition counter-screen; GDH-TPI coupled enzyme counterscreen, NADH absorbance; inhibition, % at 4.8 µM; 360,000 tested, 1.2% active; in the data active = inhibition above about 30%
Mtb hypoxia rep = Mtb hypoxia fluorescent reporter inhibition; 300,000 tested, 0.1% active; M. tuberculosis hypoxia-regulated fluorescent reporter, fluorescence; fluorescence inhibition, % (test concentration not listed); in the data active = fluorescence inhibition mostly above about 23%, no sharp cut-off; inactive = mostly below about 17%
FadD28 FP inh = M. tuberculosis FadD28 bisubstrate binding inhibition; FadD28 bisubstrate probe binding, fluorescence polarization; 360,000 tested, 0.22% active; inhibition, % at 12.5 µM; in the data active = inhibition above about 8.5%, passing the limit was not always enough
Rv3671c protease = inhibitors of M. tuberculosis serine protease Rv3671c; P9WHR9; 320,000 tested, 0.048% active; AID 2606; inhibition, % at 5.96 µM; in the data active = inhibition above about 38%;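 also: extracellular domain of Rv3671c used as enzyme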
FBA Mtb inh = inhibits M. tuberculosis FBA enzyme; P9WQA3; purified M. tuberculosis FBA, fluorescence read-out; inhibition, % at 1 µM; AID 588726; 360,000 tested, 2.3% active
Mtb UGM inh = inhibitors of M. tuberculosis UDP-galactopyranose mutase; purified UGM, fluorescence polarization probe displacement; inhibition, % at 10 µM; 320,000 tested, 0.06% active; AID 504406; in the data active = inhibition above about 10%, passing the limit was not always enough
Target sequence (P9WIQ1 whole entry, looked up): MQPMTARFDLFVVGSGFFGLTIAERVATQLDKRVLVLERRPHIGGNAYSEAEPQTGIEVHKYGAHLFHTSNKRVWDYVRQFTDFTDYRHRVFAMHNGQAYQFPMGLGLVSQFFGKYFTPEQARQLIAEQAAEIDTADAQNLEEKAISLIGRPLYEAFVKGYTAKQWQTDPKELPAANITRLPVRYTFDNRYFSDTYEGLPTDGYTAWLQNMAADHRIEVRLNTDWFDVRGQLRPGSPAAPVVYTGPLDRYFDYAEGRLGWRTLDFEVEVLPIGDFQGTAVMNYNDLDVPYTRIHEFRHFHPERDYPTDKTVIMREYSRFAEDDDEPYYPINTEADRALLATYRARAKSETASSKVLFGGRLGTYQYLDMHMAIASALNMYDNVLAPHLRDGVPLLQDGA
Mtb FBA confirm = Mtb FBA inhibition, confirmed; purified M. tuberculosis FBA, fluorescence read-out; inhibition, % at 1 µM; AID 651616; shares compounds with FBA Mtb inh; 5,600 tested, 78% active
GDH-TPI counter-2 = inhibits GDH-TPI coupling enzymes, flagging Mtb FBA hits; inhibition, % at 1 µM; 5,600 tested, 81% active; shares compounds with FBA Mtb inh; AID 652141; GDH-TPI coupled enzyme counterscreen, fluorescence; in the data active = inhibition above about 10%
Hits are given with their value; n = inactive; x = no result shown; + = active, no number. Rule as the data show it, unless noted: active = inhibition above about 27%; inactive = the rest.

SMILES	GDH-TPI counter-1	Mtb hypoxia rep	FadD28 FP inh	Rv3671c protease	FBA Mtb inh	Mtb UGM inh	Mtb FBA confirm	GDH-TPI counter-2
Fc1cccc(NC(=S)NNc2c3ccccc3nc3ccccc23)c1	n	n	n	x	50	x	187	132
CCC(=O)Nc1nnc(/C=C/c2ccccc2)s1	31	n	n	n	33	n	124	103
CC(C)Cn1cc(C(=O)N2CCOCC2)c2c3ccccc3n(C)c2c1=O	n	n	n	n	41	n	42	26
CC(=O)Nc1ccc(S(=O)(=O)N(CCc2ccccc2)CC(=O)NN=Cc2ccc(C(=O)O)cc2)cc1	x	n	x	x	x	x	x	x
Cc1ccc2[nH]c(=O)c3cc(C(=O)NCCN4CCN(C)CC4)sc3c2c1	n	x	n	n	49	n	196	159
CC(C#N)(Nc1ccc(Cl)cc1)c1cccnc1 (centres undefined)	n	n	n	n	27.5	n	+	+
CCOc1cc(C=NNC(=O)c2cc3c(ccc4ccccc43)o2)ccc1O	x	n	x	x	x	x	x	x
COc1ccccc1-c1sc2cc3c(cc2c1C#Cc1cncn1C)OCO3	n	n	n	n	48	n	88	61
CCOC(=O)C1CCN(C(=O)Nc2ccc3nccnc3c2)CC1	n	x	n	n	36.9	n	56.8	37.5
CCCS(=O)(=O)NCCc1csc(-c2ccc(OC)c(OC)c2)n1	n	n	n	n	35	n	92	78
Cc1cc(NC(=O)CCCS(=O)(=O)c2nc(-c3cccs3)cc(C(F)(F)F)n2)no1	38.8	x	n	n	52.3	n	67.7	52.3
O=C1NC(c2ccc(Cl)cc2)Nc2ccccc21 (centres undefined)	n	n	n	n	n	n	x	x
CCC1(c2ccc(F)cc2)NC(=O)N(CC(=O)Nc2ccc(-c3nc4ccc(C)cc4s3)cc2)C1=O (centres undefined)	n	n	n	n	41.4	n	+	149.6
CC(C)(C)N1C(=O)C2C(c3ccc(Br)cc3)N3C(=O)N(c4ccc(Br)cc4)C(=O)[C@@]3(Cc3ccccc3)C2C1=O (some centres undefined)	x	n	x	x	x	x	x	x
CCNC(=S)Nc1ccc2c(c1)c(=O)n(C)n2CC=C(C)C	n	x	n	x	63	x	185	152
COc1ccc2nc(Nc3nc4cc5c(cc4s3)OCO5)sc2c1	n	n	n	n	57	n	+	+
CC(=O)c1ccc(/C=C/c2nc3ccccc3n2C)o1	n	n	n	n	46	n	n	17
O=C(NCC1CC1)C1Cc2c(-c3ccc4c(c3)OCO4)ccnc2O1 (centres undefined)	n	x	n	x	54.1	x	138.0	94.5
COCCn1c(=NC(=O)c2sc3ccccc3c2Cl)sc2cc(S(N)(=O)=O)ccc21	n	x	n	n	n	n	x	x
CC1(C)CC(=NO)c2cc3c(nc2C1)CCCC3	x	n	x	x	x	x	x	x
CC(c1ccccc1)N1CCn2c(nc3cc(NC(=O)NC4CCCCC4)ccc32)C1 (centres undefined)	n	n	n	n	57	n	56	52
CSc1nncc(C(C)=NNc2cccc(C)c2)n1	x	n	x	x	x	x	x	x
C=C(C)CN(CC)C(=O)CN1C(=O)NC2(CCCc3ccccc32)C1=O (centres undefined)	n	n	n	n	63	n	101	85
Cc1c(C(=O)Nc2nc3ccccc3[nH]2)oc2ccc(Br)cc12	n	n	n	n	n	n	x	x
Cc1cc(NC(=O)c2coc(=O)c(Br)c2)ccc1C(C)C	n	n	n	n	49	n	+	+
SMILES	GDH-TPI counter-1	Mtb hypoxia rep	FadD28 FP inh	Rv3671c protease	FBA Mtb inh	Mtb UGM inh	Mtb FBA confirm	GDH-TPI counter-2
CC(C)c1ccc(C=NNC(=O)c2nnn(-c3nonc3N)c2CN2CCOCC2)cc1	x	n	x	x	x	x	x	x
CCN(CC(=O)Nc1c(F)cccc1F)C(=O)Cc1csc(-c2ccc(OC)c(OC)c2)n1	n	n	n	n	44	n	68	56
COc1cccc(C=NNC(=O)C(=O)NCc2ccco2)c1O	x	n	x	x	x	x	x	x
O=c1c(Cl)c(O)c2cccc3c4ccccc4n1c23	n	n	n	n	85	n	86	64
COc1ccc(NC(=O)Nc2cccc3c2OC(CN(C)C(=O)Nc2c(C)noc2C)C(C)CN(C(C)CO)C3=O)cc1 (centres undefined)	x	n	x	x	x	x	x	x
CC1CCCCN1Cc1c(O)ccc2c(=O)c(-c3ccc(Br)cc3)coc12 (centres undefined)	n	n	n	x	41.6	x	+	163.9
Cn1cccc1C=NNC(=O)c1ccccn1	x	n	x	x	x	x	x	x
CC1CCCCN1Cc1ccc(N)cc1 (centres undefined)	n	n	n	n	n	n	x	x
c1cncc(-c2noc(-c3cccc4ccccc34)n2)c1	n	n	n	n	28.4	n	n	19.5
CC1=CSC(=C(C#N)C(=O)N2CCCCC2)N1c1ccccc1	x	n	x	x	x	x	x	x
CCN1C(=O)C2C(c3ccc(C)cc3)N3C(=O)N(c4ccc(C)cc4)C(=O)[C@@]3(C)C2C1=O (some centres undefined)	x	n	x	x	x	x	x	x
Cc1cc(O)c(-c2cc(O)c(C)cc2O)cc1O	n	n	n	n	37	n	104	82
CC(NC(=O)c1nc[nH]c1C(=O)NCc1ccccc1)c1ccccc1 (centres undefined)	x	n	x	x	x	x	x	x
CCOC(=O)N1CCN(C(=O)c2ccc3nc(-c4ccccc4)c(-c4ccccc4)nc3c2)CC1	n	n	n	n	35	n	99	67
CCCCn1c(-c2cccnc2)nc2cc3[nH]c(=O)c(C(C)C)nc3cc21	30.9	n	n	n	63.6	n	+	170.1
N=c1c(S(=O)(=O)c2ccc(F)cc2)cc2c(=O)n3ccccc3nc2n1CC1CCCO1 (centres undefined)	n	n	n	n	83.6	n	96.9	79.4
COC(=O)C1=C(c2ccc(F)cc2OCc2ccccc2)CC2CCC1N2C(=O)NCc1ccccc1C(F)(F)F (centres undefined)	x	n	x	x	x	x	x	x
Cc1ccc(-c2ccc(SCC(=O)NCC3CCCO3)nn2)cc1 (centres undefined)	n	n	n	n	n	n	x	x
O=C(Cn1nnc(-c2ccccc2Cl)n1)Nc1cccc(S(=O)(=O)N2CCCC2)c1	n	n	n	n	n	n	x	x
Cc1ccsc1C=c1sc2ncnn2c1=O	x	n	x	x	x	x	x	x
CCOC(=O)c1cnn(-c2ncnc3sc(C)c(C)c23)c1N	n	x	n	n	76.9	n	84.1	65.9
Oc1ccc(C=NN2CCN(c3ccccn3)CC2)cc1	x	n	x	x	x	x	x	x
CC(/C=C/c1ccco1)=NNC(=O)c1ccccc1Cl	x	n	x	x	x	x	x	x
